# Compound activity deposited in PubChem BioAssay by several laboratories.
# FBA Mtb inh = inhibits M. tuberculosis FBA enzyme | inhibition, % at 1 µM | 2.3% of 360,000 active | purified M. tuberculosis FBA, fluorescence read-out | P9WQA3; in the data active = inhibition above about 27%
# Target sequence (P9WQA3 whole entry, looked up): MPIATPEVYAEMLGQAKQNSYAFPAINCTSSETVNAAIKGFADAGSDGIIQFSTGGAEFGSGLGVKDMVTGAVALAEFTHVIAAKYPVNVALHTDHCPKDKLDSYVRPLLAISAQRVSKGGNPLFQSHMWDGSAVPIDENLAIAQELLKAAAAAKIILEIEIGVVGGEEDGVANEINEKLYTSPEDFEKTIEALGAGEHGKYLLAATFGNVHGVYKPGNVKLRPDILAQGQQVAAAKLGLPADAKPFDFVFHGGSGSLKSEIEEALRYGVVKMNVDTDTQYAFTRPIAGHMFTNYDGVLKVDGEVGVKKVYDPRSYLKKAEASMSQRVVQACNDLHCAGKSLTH
# Mtb BioA inh = BioA (M. tuberculosis) enzyme inhibition | purified M. tuberculosis BioA enzyme, plate reader | inhibition, % at 9.99 µM | 0.096% of 360,000 active | AID 602481; in the data active = inhibition above about 40%
# Mtb hypoxia inh = inhibitors of hypoxia-regulated fluorescent reporter in Mycobacterium tuberculosis | M. tuberculosis hypoxia-regulated fluorescent reporter, fluorescence | AID 1159583 | fluorescence inhibition, % (no concentration beside the values) | 0.1% of 300,000 active; in the data active = fluorescence inhibition mostly above about 23%, no sharp cut-off; inactive = mostly below about 17%
# FadD28 FP inh = inhibitors of Mycobacterium tuberculosis FadD28 bisubstrate binding. FadD28 bisubstrate probe binding, fluorescence polarization. 0.22% of 360,000 active. inhibition, % at 12.5 µM. AID 588549; in the data active = inhibition above about 8.5%, passing the limit was not always enough
# GDH-TPI inh = inhibits GDH-TPI coupling enzymes, artifact for Mtb FBA screen; 1.2% of 360,000 active; AID 588335; GDH-TPI coupled enzyme counterscreen, NADH absorbance; inhibition, % at 4.8 µM; in the data active = inhibition above about 30%
# Hits are given with their value; - = inactive; . = no result shown; + = active, no number. A selection: hits, their analogues and other compounds. The true share with any hit is near 2.9%.
SMILES,FBA Mtb inh,Mtb BioA inh,Mtb hypoxia inh,FadD28 FP inh,GDH-TPI inh
COc1ccc(-c2nc3c(n2O)CCc2c-3no[n+]2[O-])cc1,-,-,-,-,41
CCNC(=S)N/N=C(\C)c1ccc(Cl)s1,-,.,.,-,31
Cc1csc(=NC(=O)c2ccccc2)n1C,-,.,.,-,-
CCOC(=O)N1CCN(C(=O)c2cc3c(s2)-c2ccccc2OC3)CC1,147,-,-,-,-
Cc1ccc(S(=O)(=O)Nc2ccc(-c3nc4ccc(C)cc4s3)cc2)cc1,183,.,-,-,-
CCOc1ccc(/C=C2\SC(=S)N(C(C(=O)O)c3ccccc3)C2=O)cc1OC (stereo not drawn),-,-,-,-,-
Cc1noc(C)c1NC(=O)Nc1ccc2c(c1)C(=O)N([C@H](C)CO)C[C@@H](C)[C@@H](CN(C)C(=O)Nc1ccc3c(c1)OCO3)O2,.,-,.,.,.
CCOC1OC(C(=O)O)=CC(C)C1CCCO (stereo not drawn),.,.,-,.,.
CCC(=O)N(C)C[C@@H]1Oc2cc(-c3cccc(F)c3)ccc2S(=O)(=O)N([C@@H](C)CO)C[C@@H]1C,.,-,.,.,.
CCOC(=O)Cn1c2ccccc2c2nc3ccccc3nc21,-,-,-,-,-
CSc1ccc(/C=N/Nc2cccc(C(=O)O)c2)cc1,-,.,.,13,-
Cn1c(=O)c2cc(NC(=O)CCc3ccccc3)ccc2n1Cc1cccc(C(F)(F)F)c1,127,-,.,-,-
COc1cc(/C=N/NC(=O)c2cc(-c3c(C)nn(-c4ccccc4)c3C)n[nH]2)ccc1O,-,-,.,-,33
CC(C)NC(=O)N(C)C[C@H]1OCc2ccccc2-c2c(n(C)c3ccccc23)C(=O)N([C@@H](C)CO)C[C@H]1C,.,-,.,.,.
COC(=O)c1[nH]c2ccc(Cl)cc2c1NC(=O)C1CC1,-,-,.,-,-
CC(=O)Oc1ccc(C=NNC2=NS(=O)(=O)c3ccccc32)cc1,.,.,-,.,.
Cc1ccc(C(=O)N/C(=C\c2ccc(F)cc2)C(=O)NCc2ccncc2)cc1,-,-,-,-,-
CC(=O)C1=C(O)C(=O)N(CCO)C1c1ccccc1 (stereo not drawn),-,-,-,-,47
CC(C)=CCn1c2ccc(NC(=O)NCc3ccc(F)cc3)cc2c(=O)n1C,138,-,.,-,-
CCC(=O)N(C)C[C@@H]1[C@H](c2ccc(C3=CCCC3)cc2)[C@H](CO)N1C(=O)CC,.,-,.,.,.
Cc1csc2ncc(C(=O)N3CCCc4ccccc43)c(=O)n12,-,-,-,-,37
COc1cccc(Oc2c(C)oc3c(CN4CCOCC4)c(O)ccc3c2=O)c1,142,-,-,-,-
CC(C)NC(=O)c1cc2c(=O)n3ccccc3nc2s1,-,-,-,-,-
COCC(=O)N(C)C[C@H]1Oc2ncc(C3=CCCCC3)cc2C(=O)N([C@H](C)CO)C[C@H]1C,.,-,.,.,.
CCn1c(=N)c(C(=O)NC)cc2c(=O)n3cccc(C)c3nc21,+,-,.,-,-
SMILES,FBA Mtb inh,Mtb BioA inh,Mtb hypoxia inh,FadD28 FP inh,GDH-TPI inh
COc1ccc2nc(-c3ccccc3)cc(C(=O)N3CCC3)c2c1,149,-,-,-,-
Cc1cc(N/N=C/c2ccc(O)cc2O)nc(-n2nc(C)cc2C)n1,-,-,.,-,36
Cc1c(C(=O)N2CCc3ccccc32)cnn1C,-,.,-,-,-
C[C@H]1CCCCO[C@H](CN(C)C(=O)Nc2ccc(F)cc2)[C@@H](C)CN([C@@H](C)CO)C(=O)c2cc(NC(=O)CCCN(C)C)ccc2O1,.,-,.,.,.
CN=Cc1nc(-c2ccccc2)oc1O,-,-,.,-,59
CCCCCCCC(=O)NN=Cc1cccnc1,.,.,-,.,.
CCc1cc2c(CN3CCN(C)CC3)cc(=O)oc2cc1O,+,.,-,-,-
O=C(O)CCC(NC(=O)c1cncc(O)c1)C(=O)O (stereo not drawn),-,-,-,-,-
CCCN1CCN(CCCNC(=O)c2cc3c(s2)-c2ccccc2OC3)CC1,+,-,.,-,-
COC(=O)c1cc(Cl)ccc1NCC(N)c1ccccc1 (stereo not drawn),115,-,.,-,.
CCn1c(=S)sc2c(=O)n(-c3ccccc3)c(SCC(=O)NCc3ccco3)nc21,-,-,-,-,38.1
O=S(=O)(N/N=C\C=C\c1ccccc1)c1ccccc1,-,-,.,-,31
Cc1ccc(-c2nnc(SCC(=O)NN=Cc3ccccc3C(=O)O)n2-c2ccc(Cl)cc2)cc1,.,.,-,.,.
Cc1cc(C)nc(SCc2ccc(C(=O)NN=Cc3cccnc3)cc2)n1,.,.,-,.,.
O=C(Nc1nncs1)Oc1ccccc1,-,-,-,-,-
O=C(NC1CCCCCC1)c1cc2c(=O)n3ccccc3nc2s1,+,-,-,-,-
CC(C)CC#Cc1ccc2c(c1)O[C@@H](CN(C)C(=O)Cc1ccncc1)[C@@H](C)CN([C@@H](C)CO)S2(=O)=O,.,-,.,.,.
COc1cc(/C=N/NC(=O)c2cc(C3CC3)[nH]n2)ccc1O,-,-,.,-,44
CCn1c(C)csc1=NC(=O)c1ccccc1O,-,-,.,-,37
O=C(N/N=C/c1cc(Br)c(O)c(Br)c1)C1CC1,-,-,.,-,30.8
CC(=O)Nc1ccc(S(=O)(=O)C(C#N)c2nc3ccccc3nc2NCCO)cc1 (stereo not drawn),+,-,-,-,-
CCOc1cc(C(=O)N2CCN(c3ccc(C(C)=O)cc3)CC2)cc(OCC)c1OCC,-,-,.,-,31
Cc1cc(C)nc(NS(=O)(=O)c2ccc(N/C=C\C(=O)c3ccc(Cl)cc3)cc2)n1,-,-,-,-,31.5
CCOc1ccc(/C=C2\SC(N3CCCCC3)=NC2=O)cc1,-,-,-,-,48.0
CC(C)c1nc(NCCO)c(C#N)c2c1CCCC2,-,-,-,-,39
SMILES,FBA Mtb inh,Mtb BioA inh,Mtb hypoxia inh,FadD28 FP inh,GDH-TPI inh
CC(=O)c1ccc(N2CCN(C(=O)C3CCC3)CC2)cc1,-,-,-,-,44.5
COc1ccc(CNC(=O)Nc2ccc3c(c2)c(=O)n(C)n3Cc2cc(C)cc(C)c2)cc1,168,-,.,-,-
COCCNC(=O)C[C@@H]1C[C@H]2c3cc(NC(=O)CC4CC4)ccc3O[C@H]2[C@@H](CO)O1,.,-,.,.,.
O=C(C[C@H]1CC[C@H](NS(=O)(=O)c2ccccc2)[C@H](CO)O1)N1CCc2ccccc2C1,.,-,.,.,.
COc1cccc(C=NNC(=O)C2=NNC(=O)C2C)c1O (stereo not drawn),.,.,-,.,.
Cc1nc(Nc2ccc3c(c2)OCCO3)c2oc3ccccc3c2n1,-,-,-,-,-
CCc1cc(=O)oc2cc(C)cc(OCC(=O)NCCc3c[nH]c4ccccc34)c12,-,-,.,-,-
Cc1nc2nc(SCC(=O)NCCN3CCOCC3)nn2c(C)c1Cc1ccccc1,-,.,-,-,-
CCOC(=O)c1cc(=O)n2c(nc3ccccc32)[nH]1,+,-,-,-,-
CCCCOc1ccc(CSCCNC(=S)Nc2ccccc2)cc1,-,.,-,-,-
COc1ccc(C(=O)COC(=O)CNC(=O)c2ccc(C)s2)c(OC)c1,-,-,35,-,-
CC(=O)N(C)C[C@H]1[C@H](c2ccc(-c3ccc(F)cc3)cc2)[C@@H](CO)N1C(C)=O,.,-,.,.,.
O=C(N/N=C/c1cccc(C(F)(F)F)c1)c1cc2c(s1)-c1ccccc1CC2,-,.,.,-,-
